We go through 14 compounds from paper PMC5540273 (PLoS ONE, 2017).
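Note: KINOMEscan kinase panel screen.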

For the experiment, the system named is DYRK2. As to conditions: concentration: 1 μM, replicates: in singlicate; n = 1.
With `c1ccc(-c2ccc3c(-c4ccnc(Nc5ccc6c(c5)OCCO6)n4)cnn3n2)cc1` [GW818941], the “%Inh” value is 0%.
With `CCCc1ccc(S(=O)(=O)NC2CCN(c3ccnc(Nc4ccc(OC)cc4)n3)C2)cc1` (centres unmarked) [GSK1379737] the figure was 0%; with `Clc1cccc(-c2nc(Nc3ccncc3)c3ccccc3n2)c1` [GW873004], 7%.
Regarding `Cc1ccc(O)cc1Nc1cc(C(F)(F)F)nc2ccc(-c3ccncc3)cc12` [GW630823], the “%Inh” value worked out at 0%.
For `COc1cc2ncnc(Nc3ccc(OCc4ccccc4Br)c(Cl)c3)c2cc1OC.Cl` [GI261590] the value was 0%; for `Clc1ccc(-c2cc(-c3c[nH]nc3-c3ccccn3)ccn2)cc1` [GW681251], 0%.
With `CC(C)(C)OC(=O)NC1CCCN(c2cc(-c3ccc4c(N)n[nH]c4c3)nc(N)n2)C1` (centres unmarked) [GSK2286096] the figure was 80%; with `Cc1cccc(-c2nc(Nc3ccc4[nH]nnc4c3)c3ccccc3n2)n1` [GW867587], 26%.
With `O=C(Nc1ccccc1)Nc1ccc(Oc2ccc3nccn3n2)cc1` the figure was 70%.
Consider `CNc1nccc(-c2c(-c3ccc(F)cc3)ncn2CCCN2CCOCC2)n1` [SB-222516], for which the “%Inh” value was found to be 15%.
For `Fc1cccc(COc2ccc(Nc3ncnc4sc(-c5ccc[nH]5)cc34)cc2Cl)c1` [GW707818] the value was 8%.
For `O=C(Nc1ccccc1F)NC1CCN(c2ccnc(Nc3ccc(F)cc3)n2)C1` (centres unmarked) [GSK1379722] the value was 0%; for `Cl.Cl.c1ccc(-c2cc3ccncc3cc2OC2CCNCC2)cc1` [GSK1122999], 21%; for `Fc1cccc(COc2ccc(Nc3ncnc4cc[nH]c34)cc2Cl)c1`, 22%.
